Our source for the binding signal values is article PMC11006913.

Holding throughout (experiment): PBM; 200 nM protein, PBS
Common to all, as to details: dsDNA, one strand shown

The target in test [1] is NKX2-5 (Homo sapiens, UniProt P52952 125-210, R139K).
Test [2] addresses MSX2 (Homo sapiens, UniProt P35548 130-214, R199I).
Test [3] concerns the target MSX2 (Homo sapiens, UniProt P35548 130-214).
The target in test [4] is MSX2 (Homo sapiens, UniProt P35548 130-214, F161Y).
Test [5] deals with NKX2-5 (Homo sapiens, UniProt P52952 125-210).
Chain of NKX2-5 (Homo sapiens, UniProt P52952 125-210) (P52952 125-210): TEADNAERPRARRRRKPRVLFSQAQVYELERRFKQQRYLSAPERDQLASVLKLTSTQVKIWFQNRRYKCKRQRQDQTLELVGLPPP
The target in test [6] is ALX1 (Homo sapiens, UniProt Q15699 118-204, L144V).
Chain of ALX1 (Homo sapiens, UniProt Q15699 118-204, L144V) (Q15699 118-204 L144V): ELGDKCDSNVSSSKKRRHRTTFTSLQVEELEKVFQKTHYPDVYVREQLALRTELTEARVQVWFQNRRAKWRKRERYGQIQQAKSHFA
For test [7], the target named is ALX1 (Homo sapiens, UniProt Q15699 118-204, L144R).
Chain of ALX1 (Homo sapiens, UniProt Q15699 118-204, L144R) (Q15699 118-204 L144R): as the sequence (Q15699 118-204 L144V) above, with V27R counted along it
In test [8] the target is ALX1 (Homo sapiens, UniProt Q15699 118-204).
Chain of ALX1 (Homo sapiens, UniProt Q15699 118-204) (Q15699 118-204): as the sequence (Q15699 118-204 L144V) above, with V27L counted along it
For test [9], the target named is T1, NKX2-6 (Homo sapiens, UniProt A6NCS4 118-204, R150C).
T1 sequence: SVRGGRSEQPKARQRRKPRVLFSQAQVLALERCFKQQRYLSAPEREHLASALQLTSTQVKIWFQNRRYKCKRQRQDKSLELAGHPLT

Test [10] addresses T2, NKX2-6 (Homo sapiens, UniProt A6NCS4 118-204).
T2 sequence: T1 sequence with C33R

Test [11] concerns the target T3, NKX2-6 (Homo sapiens, UniProt A6NCS4 118-204, F151L).
T3 sequence: T1 sequence with C33R, F34L

In test [12] the target is NKX3-2 (Homo sapiens, UniProt P78367 192-278, P234S).
Chain of NKX3-2 (Homo sapiens, UniProt P78367 192-278, P234S) (P78367 192-278 P234S): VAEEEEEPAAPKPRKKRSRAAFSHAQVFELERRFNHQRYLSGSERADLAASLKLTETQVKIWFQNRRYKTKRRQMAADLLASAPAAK
Test [13] deals with NKX3-2 (Homo sapiens, UniProt P78367 192-278).
Chain of NKX3-2 (Homo sapiens, UniProt P78367 192-278) (P78367 192-278): as the sequence (P78367 192-278 P234S) above, with S43P counted along it
In test [14] the target is ALX3 (Homo sapiens, UniProt O95076 139-225, N203Q).
Chain of ALX3 (Homo sapiens, UniProt O95076 139-225, N203Q) (O95076 139-225 N203Q): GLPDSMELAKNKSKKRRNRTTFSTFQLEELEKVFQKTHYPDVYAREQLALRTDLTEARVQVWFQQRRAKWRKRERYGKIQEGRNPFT
The target of test [15] is ALX3 (Homo sapiens, UniProt O95076 139-225).
Chain of ALX3 (Homo sapiens, UniProt O95076 139-225) (O95076 139-225): as the sequence (O95076 139-225 N203Q) above, with Q65N counted along it
The target of test [16] is ALX3 (Homo sapiens, UniProt O95076 139-225, L168Q).
Chain of ALX3 (Homo sapiens, UniProt O95076 139-225, L168Q) (O95076 139-225 L168Q): as the sequence (O95076 139-225 N203Q) above, with L30Q, Q65N counted along it
Test [17] addresses ALX3 (Homo sapiens, UniProt O95076 139-225, L168V).
The target of test [18] is ALX3 (Homo sapiens, UniProt O95076 139-225, N203S).
Chain of ALX3 (Homo sapiens, UniProt O95076 139-225, N203S) (O95076 139-225 N203S): as the sequence (O95076 139-225 N203Q) above, with Q65S counted along it
The target in a further test is T4, NKX2-4 (Homo sapiens, UniProt Q9H2Z4 175-261, R246Q).
T4 sequence: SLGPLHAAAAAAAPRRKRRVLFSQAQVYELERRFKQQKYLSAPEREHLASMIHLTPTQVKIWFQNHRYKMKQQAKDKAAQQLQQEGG

Test [19] addresses HOXD13 (Homo sapiens, UniProt P35453 263-343, T313R).
The next test addresses PITX2 (Homo sapiens, UniProt Q99697 72-157).
The target of test [20] is HOXD13 (Homo sapiens, UniProt P35453 263-343).
Chain of HOXD13 (Homo sapiens, UniProt P35453 263-343) (P35453 263-343): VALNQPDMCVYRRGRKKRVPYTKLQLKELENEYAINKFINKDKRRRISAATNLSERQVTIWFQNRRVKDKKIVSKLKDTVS
Test [21] addresses HOXD13 (Homo sapiens, UniProt P35453 263-343, T313A).

Where a chain is given by its changes, count along the chain named.

Chain of NKX2-5 (Homo sapiens, UniProt P52952 125-210, R139K) (P52952 125-210 R139K): as the sequence (P52952 125-210) above, with R15K counted along it
Chain of MSX2 (Homo sapiens, UniProt P35548 130-214, F161Y) (P35548 130-214 F161Y): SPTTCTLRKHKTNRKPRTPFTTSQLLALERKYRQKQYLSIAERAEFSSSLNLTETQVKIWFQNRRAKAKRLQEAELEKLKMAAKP
Chain of MSX2 (Homo sapiens, UniProt P35548 130-214, R199I) (P35548 130-214 R199I): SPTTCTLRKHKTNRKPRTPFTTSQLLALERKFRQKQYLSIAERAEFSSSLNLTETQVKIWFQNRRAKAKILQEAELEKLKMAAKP
Chain of MSX2 (Homo sapiens, UniProt P35548 130-214) (P35548 130-214): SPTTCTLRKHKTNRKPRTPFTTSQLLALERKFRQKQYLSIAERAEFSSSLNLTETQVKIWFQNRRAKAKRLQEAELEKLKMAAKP
Chain of HOXD13 (Homo sapiens, UniProt P35453 263-343, T313R) (P35453 263-343 T313R): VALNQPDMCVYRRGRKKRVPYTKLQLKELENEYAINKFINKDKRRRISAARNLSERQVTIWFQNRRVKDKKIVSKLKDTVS
Chain of ALX3 (Homo sapiens, UniProt O95076 139-225, L168V) (O95076 139-225 L168V): as the sequence (O95076 139-225 N203Q) above, with L30V, Q65N counted along it
Chain of HOXD13 (Homo sapiens, UniProt P35453 263-343, T313A) (P35453 263-343 T313A): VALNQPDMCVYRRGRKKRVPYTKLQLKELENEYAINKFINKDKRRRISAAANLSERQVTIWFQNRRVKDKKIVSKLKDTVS

For ACAATTAC, the binding signal with NKX2-5 [1] is 10.9 upbm affinity estimate (log intensity, higher = more binding, comparable within an allelic series); with MSX2 [2] it was 12.3 upbm affinity estimate (log intensity, higher = more binding, comparable within an allelic series); with MSX2 [3] it was 13.5 upbm affinity estimate (log intensity, higher = more binding, comparable within an allelic series); in the test with MSX2 [4], 13.2 upbm affinity estimate (log intensity, higher = more binding, comparable within an allelic series); with NKX2-5 [5] it was 11 upbm affinity estimate (log intensity, higher = more binding, comparable within an allelic series).
Consider ACACGTGT, for which the binding signal with NKX2-5 [1] is 9.32 upbm affinity estimate (log intensity, higher = more binding, comparable within an allelic series); with ALX1 [6], 6.61 upbm affinity estimate (log intensity, higher = more binding, comparable within an allelic series); with ALX1 [7], 6.61 upbm affinity estimate (log intensity, higher = more binding, comparable within an allelic series); with ALX1 [8] it was 6.65 upbm affinity estimate (log intensity, higher = more binding, comparable within an allelic series); with NKX2-5 [5], 9.25 upbm affinity estimate (log intensity, higher = more binding, comparable within an allelic series).
For ACACTTAG, the binding signal with NKX2-5 [1] was 12.6 upbm affinity estimate (log intensity, higher = more binding, comparable within an allelic series); with NKX2-6 [9], 11.7 upbm affinity estimate (log intensity, higher = more binding, comparable within an allelic series); with NKX2-6 [10], 13.5 upbm affinity estimate (log intensity, higher = more binding, comparable within an allelic series); with NKX2-6 [11], 11 upbm affinity estimate (log intensity, higher = more binding, comparable within an allelic series); with NKX3-2 [12] it was 12.8 upbm affinity estimate (log intensity, higher = more binding, comparable within an allelic series); in the test with NKX2-5 [5] it was 12.5 upbm affinity estimate (log intensity, higher = more binding, comparable within an allelic series). Further, the binding signal with NKX3-2 [13] was 12.8 upbm affinity estimate (log intensity, higher = more binding, comparable within an allelic series).
On to CGTCGGTC, for which the binding signal with NKX2-5 [1] is 8.88 upbm affinity estimate (log intensity, higher = more binding, comparable within an allelic series); in the test with NKX2-6 [9] it was 9.56 upbm affinity estimate (log intensity, higher = more binding, comparable within an allelic series); with NKX2-6 [10], 9.23 upbm affinity estimate (log intensity, higher = more binding, comparable within an allelic series); in the test with NKX2-6 [11] it was 9.36 upbm affinity estimate (log intensity, higher = more binding, comparable within an allelic series); with NKX2-5 [5] it was 8.91 upbm affinity estimate (log intensity, higher = more binding, comparable within an allelic series).
GCACTTAC: the binding signal with NKX2-5 [1] was 12.3 upbm affinity estimate (log intensity, higher = more binding, comparable within an allelic series); with NKX2-6 [9], 11.6 upbm affinity estimate (log intensity, higher = more binding, comparable within an allelic series); in the test with NKX2-6 [10] it was 13.3 upbm affinity estimate (log intensity, higher = more binding, comparable within an allelic series); in the test with NKX2-6 [11], 10.6 upbm affinity estimate (log intensity, higher = more binding, comparable within an allelic series); with NKX3-2 [12], 12.7 upbm affinity estimate (log intensity, higher = more binding, comparable within an allelic series); in the test with NKX3-2 [13], 12.8 upbm affinity estimate (log intensity, higher = more binding, comparable within an allelic series).
Consider CCGACGCA, for which the binding signal in the test with NKX2-5 [1] is 8.78 upbm affinity estimate (log intensity, higher = more binding, comparable within an allelic series); in the test with MSX2 [2], 9.38 upbm affinity estimate (log intensity, higher = more binding, comparable within an allelic series); in the test with ALX3 [14] it was 7.72 upbm affinity estimate (log intensity, higher = more binding, comparable within an allelic series); in the test with MSX2 [3], 9.17 upbm affinity estimate (log intensity, higher = more binding, comparable within an allelic series); in the test with ALX3 [15] it was 7.54 upbm affinity estimate (log intensity, higher = more binding, comparable within an allelic series); in the test with ALX3 [16] it was 7.69 upbm affinity estimate (log intensity, higher = more binding, comparable within an allelic series). For the same sequence, the binding signal is 7.71 upbm affinity estimate (log intensity, higher = more binding, comparable within an allelic series) in the test with ALX3 [17]; 9.25 upbm affinity estimate (log intensity, higher = more binding, comparable within an allelic series) with MSX2 [4]; 7.75 upbm affinity estimate (log intensity, higher = more binding, comparable within an allelic series) with ALX3 [18]; 8.7 upbm affinity estimate (log intensity, higher = more binding, comparable within an allelic series) with NKX2-5 [5].
AGCACTTG: the binding signal in the test with NKX2-5 [1] is 12.4 upbm affinity estimate (log intensity, higher = more binding, comparable within an allelic series); with NKX2-6 [9], 11.6 upbm affinity estimate (log intensity, higher = more binding, comparable within an allelic series); with NKX2-4, 13 upbm affinity estimate (log intensity, higher = more binding, comparable within an allelic series); with NKX2-6 [11], 10.6 upbm affinity estimate (log intensity, higher = more binding, comparable within an allelic series); in the test with NKX2-5 [5] it was 12.3 upbm affinity estimate (log intensity, higher = more binding, comparable within an allelic series).
Take AAGTGGGC: the binding signal with NKX2-5 [1] was 12.4 upbm affinity estimate (log intensity, higher = more binding, comparable within an allelic series); with NKX2-6 [9], 11.5 upbm affinity estimate (log intensity, higher = more binding, comparable within an allelic series); with NKX3-2 [12], 12.8 upbm affinity estimate (log intensity, higher = more binding, comparable within an allelic series); with NKX2-5 [5] it was 12.3 upbm affinity estimate (log intensity, higher = more binding, comparable within an allelic series); with NKX3-2 [13] it was 12.9 upbm affinity estimate (log intensity, higher = more binding, comparable within an allelic series).
Take CGGTGGAG: the binding signal is 8.95 upbm affinity estimate (log intensity, higher = more binding, comparable within an allelic series) in the test with NKX2-5 [1]; 9.59 upbm affinity estimate (log intensity, higher = more binding, comparable within an allelic series) in the test with HOXD13 [19]; 8.06 upbm affinity estimate (log intensity, higher = more binding, comparable within an allelic series) with PITX2; 9.6 upbm affinity estimate (log intensity, higher = more binding, comparable within an allelic series) with HOXD13 [20]; 9.64 upbm affinity estimate (log intensity, higher = more binding, comparable within an allelic series) in the test with HOXD13 [21]; 9.08 upbm affinity estimate (log intensity, higher = more binding, comparable within an allelic series) with NKX2-5 [5].
For the sequence AAGTGGGT, the binding signal in the test with NKX2-5 [1] was 12.4 upbm affinity estimate (log intensity, higher = more binding, comparable within an allelic series); with NKX2-6 [9] it was 11.6 upbm affinity estimate (log intensity, higher = more binding, comparable within an allelic series); with NKX2-6 [10] it was 13.5 upbm affinity estimate (log intensity, higher = more binding, comparable within an allelic series); with NKX2-6 [11], 10.5 upbm affinity estimate (log intensity, higher = more binding, comparable within an allelic series); with NKX3-2 [12], 12.7 upbm affinity estimate (log intensity, higher = more binding, comparable within an allelic series); in the test with NKX2-5 [5], 12.3 upbm affinity estimate (log intensity, higher = more binding, comparable within an allelic series). In addition, in the test with NKX3-2 [13], the binding signal was 12.8 upbm affinity estimate (log intensity, higher = more binding, comparable within an allelic series).
